# Records with an inconclusive call do not appear. Calls of active or inactive are those of the source. Calls come from the whole dose curve; as a rule, active = well fitted curve in the direction sought with a large enough effect in the repeat runs; inconclusive = weak or mixed curves; inactive = no such curve, though single readings can be large; an effect the other way counts as inactive or inconclusive.
# Test: qHTS RealTime-Glo MT Cell Viability Assay in HepG2 cells - 16 hour (AID 1224885)
# Settings: RealTime-Glo luminescence; series mostly up to 76.8 µM; activity change, negative = cytotoxic: at the top concentration
# Summary of the method: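 HepG2 suspension premixed with RealTime-Glo reagents is plated at 600 cells per well and left 5 h at 37 C/5% CO2. Compounds in DMSO then go in, and bioluminescence reflecting viable cell number is recorded over 40 h.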
# % is set by controls: 0 for no effect and ±100 for the full control effect.
# Note: nearly all actives have a fitted effect of over 50% in size.
row,SMILES,"activity change, negative = cytotoxic"
1,C#CCOC(C(=O)OCCN(C)C)(c1ccccc1)c1ccccc1,-5.54% [at 35.3 µM] (inactive)
2,Brc1ccccc1,-0.464% (inactive)
3,C[C@]12CC[C@H]3[C@@H](CCC4=CC(=O)CC[C@@H]43)[C@@H]1CC[C@@H]2OC(=O)CCC1CCCCC1,-9.79% [at 35.3 µM] (inactive)
4,CC(C)O.CC(C)O.OCCN(CCO)CCO.OCCN(CCO)CCO.[Ti],0.658% (inactive)
5,c1ccoc1,3.06% (inactive)
6,O=C1c2ccccc2C(=O)C1C(=O)C(c1ccccc1)c1ccccc1,-2.96% [at 35.3 µM] (inactive)
7,NCC(CC(=O)O)c1ccc(Cl)cc1 (stereo not given),-0.45% [at 0.29 µM] (inactive)
8,O=C(NCc1cccnc1)Nc1ccc([N+](=O)[O-])cc1,-1.91% (inactive)
9,Cc1ccccc1CCl,4.63% (inactive)
10,ClCCCCBr,-2.83% (inactive)
11,COP(=S)(OC)Oc1cc(Cl)c(I)cc1Cl,0.747% (inactive)
12,CN1C(=O)NC(=O)C(C)(C2=CCCCC2)C1=O (stereo not given),-0.387% [at 35.3 µM] (inactive)
13,O=C(CBr)Nc1ccc(Cl)cc1C(=O)c1ccccc1F,-0.919% [at 35.3 µM] (inactive)
14,C=CC(=O)OCC(C)O (stereo not given),-5.49% (inactive)
15,CC1C(=O)C[C@]2(C(C)C)C[C@H]12 (stereo not given in full),0.589% (inactive)
16,C=CCC1([C@H](C)CCC)C(=O)NC(=O)NC1=O,-1.9% (inactive)
17,CCCCCCCCCCOC(=O)c1ccccc1C(=O)OCCCCCCCCCC,-4.54% (inactive)
18,CCCN(CCC)c1c([N+](=O)[O-])cc(S(C)(=O)=O)cc1[N+](=O)[O-],-21.7% (inactive)
19,CCc1ccc(C(=O)NN(C(=O)c2cc(C)cc(C)c2)C(C)(C)C)cc1,-19.8% (inactive)
20,Clc1cc(Cl)c(Cl)c(Cl)c1,-1.19% (inactive)
21,CC(C)(OO)c1ccccc1,1.08% (inactive)
22,Nc1ccc(N=Nc2ccc(-c3ccc(N=Nc4c(S(=O)(=O)O)cc5cc(S(=O)(=O)O)c(N=Nc6ccccc6)c(O)c5c4N)cc3)cc2)c(N)c1,3.09% [at 35.3 µM] (inactive)
23,N#Cc1ccc(Cl)cc1,0.732% (inactive)
24,CC(=O)C(C)(C)C,-0.84% (inactive)
25,C[N+](C)(C)CCCl,2.5% (inactive)
26,CCOP(=S)(OCC)SCSCC,-15.3% (inactive)
27,O=C(O)COc1ccc(Cl)cc1,2.92% (inactive)
28,ClCc1cccc(Cl)c1,0.726% [at 35.3 µM] (inactive)
29,COCC(C)N(C(=O)CCl)c1c(C)csc1C (stereo not given),-4.22% (inactive)
30,COC1=CC(=O)O[C@@H](CCc2ccccc2)C1,-1.35% (inactive)

# Test: qHTS RealTime-Glo MT Cell Viability Assay in HEK293 cells - 24 hour (AID 1224886); note: potency is the fitted concentration of half-maximal effect; for activity change, negative = cytotoxicity: top concentration of the series differs between compounds
# Settings: RealTime-Glo luminescence; series mostly up to 76.8 µM; activity change, negative = cytotoxicity: at the top concentration
# Summary of the method: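 Reads taken at 0, 8, 16, 24, 32 and 40 h from the same wells. HEK293 cells (600/well) carried RealTime-Glo reagents from seeding, with compound added after a 5 h settle at 37 C.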
SMILES,"activity change, negative = cytotoxicity",Potency
C#CCOC(C(=O)OCCN(C)C)(c1ccccc1)c1ccccc1,-17.4% [at 35.3 µM] (inactive),–
Brc1ccccc1,-2.71% (inactive),–
C[C@]12CC[C@H]3[C@@H](CCC4=CC(=O)CC[C@@H]43)[C@@H]1CC[C@@H]2OC(=O)CCC1CCCCC1,-14.3% [at 35.3 µM] (inactive),–
Cn1sc(Cl)cc1=O,-5.63% (inactive),–
CC(C)O.CC(C)O.OCCN(CCO)CCO.OCCN(CCO)CCO.[Ti],18.4% (inactive),–
c1ccoc1,-0.708% (inactive),–
O=C1c2ccccc2C(=O)C1C(=O)C(c1ccccc1)c1ccccc1,-0.686% [at 35.3 µM] (inactive),–
NCC(CC(=O)O)c1ccc(Cl)cc1 (stereo not given),4.3% [at 0.29 µM] (inactive),–
CCOS(C)(=O)=O,-9.96% (inactive),–
O=C(NCc1cccnc1)Nc1ccc([N+](=O)[O-])cc1,–,49 µM (active)
Cc1ccccc1CCl,-10.1% (inactive),–
ClCCCCBr,-7.36% (inactive),–
COP(=S)(OC)Oc1cc(Cl)c(I)cc1Cl,-15.8% (inactive),–
Nc1ccc([N+](=O)[O-])cc1[N+](=O)[O-],-22.7% (inactive),–
CN1C(=O)NC(=O)C(C)(C2=CCCCC2)C1=O (stereo not given),7.26% [at 35.3 µM] (inactive),–
O=C(CBr)Nc1ccc(Cl)cc1C(=O)c1ccccc1F,0.143% [at 35.3 µM] (inactive),–
C=CC(=O)OCC(C)O (stereo not given),23.9% (inactive),–
CC1C(=O)C[C@]2(C(C)C)C[C@H]12 (stereo not given in full),8.9% (inactive),–

SMILES,"activity change, negative = cytotoxicity",Potency
C=CCC1([C@H](C)CCC)C(=O)NC(=O)NC1=O,-7.97% (inactive),–
COc1cc(Cl)c(OC)cc1Cl,2.95% (inactive),–
CCCCCCCCCCOC(=O)c1ccccc1C(=O)OCCCCCCCCCC,-0.309% (inactive),–
CCCN(CCC)c1c([N+](=O)[O-])cc(S(C)(=O)=O)cc1[N+](=O)[O-],–,13.8 µM (active)
CCc1ccc(C(=O)NN(C(=O)c2cc(C)cc(C)c2)C(C)(C)C)cc1,-4.06% (inactive),–
Clc1cc(Cl)c(Cl)c(Cl)c1,-3.51% (inactive),–
CC(C)(OO)c1ccccc1,1.79% (inactive),–
Nc1ccc(N=Nc2ccc(-c3ccc(N=Nc4c(S(=O)(=O)O)cc5cc(S(=O)(=O)O)c(N=Nc6ccccc6)c(O)c5c4N)cc3)cc2)c(N)c1,21.8% [at 35.3 µM] (inactive),–
N#Cc1ccc(Cl)cc1,10.4% (inactive),–
CC(=O)C(C)(C)C,9.55% (inactive),–
C[N+](C)(C)CCCl,13.6% (inactive),–
CN1C[C@H](CNC(=O)OCc2ccccc2)C[C@@H]2c3cccc4c3c(cn4C)C[C@H]21,–,21.3 µM (active)
CCOP(=S)(OCC)SCSCC,4.22% (inactive),–
O=C(O)COc1ccc(Cl)cc1,0.609% (inactive),–
ClCc1cccc(Cl)c1,3.5% [at 35.3 µM] (inactive),–
COCC(C)N(C(=O)CCl)c1c(C)csc1C (stereo not given),14.8% (inactive),–
COC1=CC(=O)O[C@@H](CCc2ccccc2)C1,-16.9% (inactive),–

# Reference: PubChem BioAssay (Tox21)
